# Activity calls are given as the source filed them.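 How the source made its calls, unless noted: active means inhibition above 20% together with a positive visual image hit; inconclusive means visual image hit but inhibition not above 20%; inactive means no visual image hit.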
# How the values were obtained:
# [1] = inhibitors of TNFa-induced NFkB p65 translocation, primary screen, imaging, HUVEC, MLSMR starter and 10KST1 sets (AID 438); conditions: HUVEC TNFa-induced p65 nuclear translocation; cell count: measured here: nuclei count (cytotoxicity indicator), at 2.08 µM; inhibition: at 2 µM, stronger effect = higher value, 0% TNFa-plus-vehicle, 100% no-TNFa wells;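 further: compound added about 3h40 before a 20 min TNFalpha stimulation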;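 on inhibition: signal is the nuclear over cytoplasmic p65 intensity ratio per well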
# [2] = reduction of polyQ htt aggregates in cells – imaging, exon1htt(103Q)mCFP cells, high-content imaging, primary screen (AID 483;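 active means visual image review flags a hit and inhibition of aggregation exceeds 20%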;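 further: compound exposure lasted 3 days before fixation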;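 on nuclei count: percent of the per-plate median nuclei count of sample wells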); conditions: exon1htt(103Q)mCFP cell line, aggregate imaging, at 2 µM; inhibition of aggregation: stronger effect = higher value; nuclei count: measured here: cell count, toxicity
# [3] = endothelial E-selectin expression blockers – imaging, HUVEC, immunofluorescence, MLSMR starter and 10KST1 sets, primary screen (AID 487;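 active means visually confirmed hit in the image check and inhibition above 20%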;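 on inhibition: signal is fraction of cell area covered by stained E-selectin grains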;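 on nuclei count: 100% = median nuclei count of all wells on the same plate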); conditions: HUVEC TNFalpha-induced E-selectin immunofluorescence imaging, at 2 µM; inhibition: stronger effect = higher value; nuclei count: measured here: cell number, toxicity
# [4] = target: Voltage-gated potassium channel subunit beta-2 (Rattus norvegicus) (UniProt P62483); test: inhibitors of rat Kvbeta2 reductase activity – biochemical, NADPH fluorescence, primary screen (AID 622;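 active means fluorescence slope higher than the sample average by over 3 SD, cut at about -0.22 in these data, passing the limit was not always enough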;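 further: slope of raw intensity against log time taken from 70 to 1610 s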); conditions: recombinant KvBeta, 4-cyanobenzaldehyde reduction, at 10 µM, stronger effect = higher value
# Chain of Voltage-gated potassium channel subunit beta-2 (Rattus norvegicus) (P62483 whole entry, looked up): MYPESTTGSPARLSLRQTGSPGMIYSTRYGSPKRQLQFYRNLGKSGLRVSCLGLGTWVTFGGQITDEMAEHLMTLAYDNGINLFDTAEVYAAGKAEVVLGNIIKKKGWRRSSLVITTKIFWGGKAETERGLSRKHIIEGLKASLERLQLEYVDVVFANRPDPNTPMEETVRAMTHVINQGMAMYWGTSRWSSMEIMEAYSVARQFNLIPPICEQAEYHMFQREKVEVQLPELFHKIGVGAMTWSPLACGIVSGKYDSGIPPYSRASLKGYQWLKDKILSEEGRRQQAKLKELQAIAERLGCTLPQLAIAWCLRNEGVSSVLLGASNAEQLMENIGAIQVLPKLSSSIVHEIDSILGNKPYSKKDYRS
# [5] = target: Voltage-gated potassium channel subunit beta-2 (Rattus norvegicus) (UniProt P62483); test: enhancers of rat Kvbeta2 NADPH turnover – biochemical, NADPH fluorescence, primary screen (AID 623;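 active means NADPH fluorescence slope more negative than the mean of all samples by about 3 SD, 99.7% confidence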;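 further: fluorescence intensity change per second fitted from 20 to 320 s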); conditions: Recombinant KvBeta, NADPH fluorescence decrease slope, 10 min; at 10 µM; stronger effect = lower value
# [6] = target: Alpha-2C adrenergic receptor (Homo sapiens) (UniProt P18825); test: compounds altering alpha2C-coupled GIRK flux – cell-based, HEK293 alpha2C/GIRK1/2, thallium flux, primary screen (AID 624;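 active means fluorescence slope after compound addition differing from the mean of all screened samples at 99.7% confidence, in either direction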;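 further: slope of fluorescence ratio to pre-addition baseline per second over 15 to 24 s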); conditions: thallium flux BTC fluorescence, at 10 µM, actives lie on both sides
# Chain of Alpha-2C adrenergic receptor (Homo sapiens) (P18825 whole entry, looked up): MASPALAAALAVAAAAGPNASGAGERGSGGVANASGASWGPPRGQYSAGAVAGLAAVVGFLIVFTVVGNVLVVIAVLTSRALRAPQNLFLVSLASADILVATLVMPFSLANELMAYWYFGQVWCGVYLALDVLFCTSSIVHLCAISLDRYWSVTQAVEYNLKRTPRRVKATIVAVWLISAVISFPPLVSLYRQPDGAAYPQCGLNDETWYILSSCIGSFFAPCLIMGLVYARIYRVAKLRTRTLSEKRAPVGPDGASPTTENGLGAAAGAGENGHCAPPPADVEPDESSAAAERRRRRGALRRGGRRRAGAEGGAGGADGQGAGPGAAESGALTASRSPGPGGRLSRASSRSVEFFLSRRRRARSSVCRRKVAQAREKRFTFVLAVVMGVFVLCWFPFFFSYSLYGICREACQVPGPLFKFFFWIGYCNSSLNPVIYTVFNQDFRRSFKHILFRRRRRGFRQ
# [7] = blockers of RIG-like receptor reporter activation – cell-based, Sendai virus stimulus, luciferase, 10K MLSCN set, TLR/RLR signaling modifier project, primary screen (AID 602276;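 active means inhibition at or above 50% at 10 µM; inactive means inhibition below 50%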;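 further: firefly luciferase from ISG56 promoter only with Renilla not read in this screen; 0% = Sendai virus plus DMSO and 100% = medium plus DMSO without virus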); conditions: HEK293 RL24 IRF3 luciferase reporter, at 10 µM, stronger effect = higher value
# [8] = TLR3 IRF3 reporter activation blockers – cell-based, poly I:C stimulus, luciferase, 10K MLSCN set, primary screen (AID 602277;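 active means inhibition of the reporter signal at or above 50%; inactive means inhibition below 50%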); conditions: HEK293-TLR3 RL24 IRF3 luciferase reporter, at 10 µM, stronger effect = higher value
Structure (SMILES),cell count [1],inhibition [1],inhibition of aggregation [2],nuclei count [2] [%],inhibition [3],nuclei count [3] [%],fluorescence slope [4],NADPH fluorescence slope [5],slope [6],inhibition [7],inhibition [8]
O=C(COC(=O)C12CC3CC(CC(O)(C3)C1)C2)N1CCN(S(=O)(=O)c2ccc(Cl)cc2)CC1,371,4.7% (inactive),0.7% (inactive),95.7,-72.7% (inactive),97.2,-0.33 (inactive),-1.9e-05 (inactive),0.00661 (inactive),8.77% (inactive),18% (inactive)
Cc1ccc(S(=O)(=O)N2CCN(S(C)(=O)=O)C2c2ccccc2)cc1 (configuration not stated),464,0% (inactive),10.2% (inactive),93.5,11.6% (inactive),114,-0.372 (inactive),-4.8e-05 (inactive),0.00576 (inactive),8.09% (inactive),26.1% (inactive)
N#CC(C(=O)c1ccco1)c1ccccn1 (configuration not stated),699,2.8% (inactive),-5.3% (inactive),108,43.2% (inactive),94.7,-0.367 (inactive),-2e-05 (inactive),0.00116 (inactive),-8.81% (inactive),-54% (inactive)
CCn1c(SCC(=O)Nc2cc(NC(C)=O)ccc2OC)nnc1-c1ccccn1,630,6.5% (inactive),3.4% (inactive),89.9,51.6% (inactive),92.7,-0.541 (inactive),1.5e-05 (inactive),0.00559 (inactive),10.3% (inactive),8.37% (inactive)
COCCn1c(SCC(=O)N(C(C)C)C(C)C)nnc1-c1cc2ccccc2cc1O,362,0% (inactive),25.9% (inactive),88.5,-1% (inactive),97.7,-0.366 (inactive),1.3e-05 (inactive),0.00457 (inactive),11.9% (inactive),20.1% (inactive)
O=C(Nc1nc2c(s1)CCc1ccccc1-2)c1cccs1,637,-3.6% (inactive),-9.4% (inactive),115,30.8% (inactive),86.1,-0.361 (inactive),1.5e-05 (inactive),0.00613 (inactive),12.8% (inactive),-8.29% (inactive)
COc1ccccc1N1CC(O)=C(c2nc3ccccc3c(=O)[nH]2)C1=N,399,1.4% (inactive),22.7% (inactive),62.7,-73.7% (inactive),126,-0.546 (inactive),-3.6e-05 (inactive),0.00655 (inactive),11.7% (inactive),28.7% (inactive)

# Reference: PubChem BioAssay
